# Calls of active or inactive are those of the source. Unless noted, the rule behind the calls is not given here.
# Key:
# [1] = tested on: Wnt5a (protein binding on small-molecule microarray); test: Wnt5a binders on small-molecule microarray, primary screen, biophysical, 635/667 nm fluorescence (AID 1142); conditions: 635 nm fluorescence, higher = more signal;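 note: fluorescence read at 667 nm with signal to noise per printed feature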
# [2] = cell viability in Huh7 cells, primary screen, cytotoxicity control for HCV replication inhibitor project, CellTiter-Glo luminescence, basal, 48 h (AID 1143); conditions: Huh7 HCV replicon, higher = more signal, called active from +8 up or from −8 down;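 note: Huh7 hepatoma cells carrying a hepatitis C replication reporter with no stimulus; test concentration not given here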
# [3] = P. aeruginosa biofilm formation inhibitors, primary screen, PAO1 strain, BacTiter-Glo luminescence, LB-PBS (AID 1144); conditions: 12 h, higher = more signal
# [4] = CREB reporter modulators without forskolin, primary screen, cell-based, PC12, CRE-LacZ reporter, unstimulated (AID 1145); conditions: no forskolin, luminescence, 4.5 h, higher = more signal, called active from +8 up or from −8 down
# [5] = CREB reporter modulators under forskolin, primary screen, cell-based, PC12, CRE-LacZ reporter, forskolin-stimulated (AID 1146); conditions: luminescence, 4.5 h, higher = more signal, called active from +8 up or from −8 down;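 note: PC12 cells with 6xCRE LacZ reporter stimulated by forskolin 10 µM; beta-galactosidase reporter signal reflecting CREB driven transcription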
# [6] = target: Streptavidin (Streptomyces avidinii) (UniProt P22629); test: streptavidin binders on small-molecule microarray, primary screen, artefact control for SMM compound annotation, biophysical, 635/667 nm fluorescence (AID 1147); conditions: streptavidin binding, higher = more signal;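 note: signal reflects streptavidin binding to arrayed compounds as a control protein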
# [7] = small-molecule binders of probe aInhba, primary screen, biochemical, small-molecule microarray, 635/667 nm fluorescence (AID 1148); conditions: higher = more signal;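 note: score merges 667nm spot fluorescence with signal-to-noise for antibody binding to printed compounds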
# Torsin-1A (Homo sapiens) [8] = target: Torsin-1A (Homo sapiens) (UniProt O14656); test: torsin A binders from cell lysate, primary screen, small-molecule microarray, wild-type, 635/667 nm (AID 1149); conditions: COS7 hTOR1A-WT lysate, 635 nm fluorescence, higher = more signal
# Torsin-1A (Homo sapiens) [9] = target: Torsin-1A (Homo sapiens) (UniProt O14656); test: small-molecule binders of mutant TOR1A in lysate, primary screen, cell lysate, small-molecule microarray, COS7 lysate, 635/667 nm fluorescence (AID 1150); conditions: COS7 hTOR1A mutant lysate, 635 nm fluorescence, higher = more signal;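 note: score pools 667 nm emission and signal to noise measuring lysate protein binding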
# [10] = tested on: Sonic hedgehog protein (Shh); test: small-molecule binders of Shh protein, primary screen, biochemical, small-molecule microarray, 635/667 nm fluorescence (AID 1151); conditions: small-molecule microarray binding, 635 nm fluorescence; higher = more signal;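 note: Shh protein binding to compounds spotted on small-molecule microarray slides; score combines spot fluorescence intensity with signal-to-noise across triplicate slides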
# [11] = E. coli DRC41 culture turbidity changes, primary screen, E. coli filamentation inducer project, strain DRC41, OD650, 48 h (AID 1152);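 note: E. coli MC1000 strain DRC41 lacking acrAB efflux pump and sulA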; conditions: E. coli DRC41 (acrAB sulA), higher = more signal, called active from +8 up or from −8 down
# [12] = small-molecule binders of probe aLefty1, primary screen, biochemical, small-molecule microarray, 635/667 nm fluorescence (AID 1153); conditions: higher = more signal;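 note: score merges spot fluorescence with signal-to-noise ratio from the scanned slide images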
# [13] = PSAC antagonists in infected red cells, primary screen, cell-based, P. falciparum Indochina, OD700, 1 h (AID 1154); conditions: P. falciparum Indochina infected RBC osmotic lysis, higher = more signal, called active from +8 up or from −8 down
# [14] = PSAC antagonists in infected red cells, primary screen, cell-based, P. falciparum Indochina, OD700, 2 h (AID 1155);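 note: lysis reports solute entry through the parasite surface anion channel PSAC; channel blockers reduce lysis of infected cells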; conditions: P. falciparum Indochina infected erythrocytes, osmotic lysis OD700; higher = more signal, called active from +8 up or from −8 down
# [15] = osmotic lysis modulators in infected erythrocytes, primary screen, PSAC antagonist project, cell-based, P. falciparum Indochina, OD700, 3 h (AID 1156); conditions: higher = more signal, called active from +8 up or from −8 down
# [16] = PSAC antagonists in infected red cells, primary screen, cell-based, P. falciparum Indochina, OD700, 18 h (AID 1157); conditions: P. falciparum Indochina infected erythrocytes, osmotic lysis OD700, 18 h; higher = more signal, called active from +8 up or from −8 down
# [17] = modulators of S6 phosphorylation in cells, primary screen, cell-based, A549, cytoblot, luminescence, serum-stimulated (AID 1158); conditions: A549 phospho-S6 cytoblot, 5 h, higher = more signal;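 note: serum-stimulated A549 lung adenocarcinoma cells; signal is phosphorylated S6 detected by cytoblot immunostaining with HRP secondary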
# [18] = target: NADPH oxidase 2 (Homo sapiens) (UniProt P04839); test: NOX2-dependent H2O2 signal modulators, primary screen, NOX inhibitor project, cell-based, HEK293-NOX2, PMA-stimulated, Amplex Red fluorescence (AID 1159); conditions: 45 min, higher = more signal, called active from +8 up or from −8 down; note: test concentration not given here
# [19] = target: NADPH oxidase 4 (Homo sapiens) (UniProt Q9NPH5); test: NOX4-dependent H2O2 signal modulators, primary screen, NOX inhibitor project, cell-based, HEK293-NOX4, tetracycline-induced, Amplex Red fluorescence (AID 1160); conditions: 45 min, higher = more signal, called active from +8 up or from −8 down
# [20] = target: NADPH oxidase 5 (Homo sapiens) (UniProt Q96PH1); test: NOX5-dependent H2O2 signal modulators, primary screen, NOX inhibitor project, cell-based, HEK293-NOX5, Amplex Red fluorescence (AID 1161); conditions: HEK293-NOX5, ionomycin, 45 min, higher = more signal
# Chain of NADPH oxidase 5 (Homo sapiens) (Q96PH1 whole entry, looked up): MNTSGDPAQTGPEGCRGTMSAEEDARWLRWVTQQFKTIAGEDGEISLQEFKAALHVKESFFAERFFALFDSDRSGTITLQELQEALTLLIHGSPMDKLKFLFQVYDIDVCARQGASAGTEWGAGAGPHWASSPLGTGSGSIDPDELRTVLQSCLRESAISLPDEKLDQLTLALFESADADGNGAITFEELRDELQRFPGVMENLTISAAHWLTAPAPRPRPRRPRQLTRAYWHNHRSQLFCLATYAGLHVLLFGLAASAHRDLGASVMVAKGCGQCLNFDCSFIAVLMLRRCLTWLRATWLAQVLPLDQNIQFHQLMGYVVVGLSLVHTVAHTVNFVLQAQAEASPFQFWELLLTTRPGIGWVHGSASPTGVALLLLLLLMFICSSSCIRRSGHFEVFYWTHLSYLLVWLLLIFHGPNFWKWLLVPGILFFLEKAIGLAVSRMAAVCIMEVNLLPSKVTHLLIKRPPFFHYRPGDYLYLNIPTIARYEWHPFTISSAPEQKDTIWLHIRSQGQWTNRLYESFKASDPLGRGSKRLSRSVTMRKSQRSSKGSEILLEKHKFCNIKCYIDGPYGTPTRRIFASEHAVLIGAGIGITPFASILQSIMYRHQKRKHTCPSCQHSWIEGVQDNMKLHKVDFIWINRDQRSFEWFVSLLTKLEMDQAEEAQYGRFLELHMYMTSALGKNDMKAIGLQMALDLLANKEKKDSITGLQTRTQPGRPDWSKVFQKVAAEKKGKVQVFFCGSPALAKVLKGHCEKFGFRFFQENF
# Chain of NADPH oxidase 2 (Homo sapiens) (P04839 whole entry, looked up): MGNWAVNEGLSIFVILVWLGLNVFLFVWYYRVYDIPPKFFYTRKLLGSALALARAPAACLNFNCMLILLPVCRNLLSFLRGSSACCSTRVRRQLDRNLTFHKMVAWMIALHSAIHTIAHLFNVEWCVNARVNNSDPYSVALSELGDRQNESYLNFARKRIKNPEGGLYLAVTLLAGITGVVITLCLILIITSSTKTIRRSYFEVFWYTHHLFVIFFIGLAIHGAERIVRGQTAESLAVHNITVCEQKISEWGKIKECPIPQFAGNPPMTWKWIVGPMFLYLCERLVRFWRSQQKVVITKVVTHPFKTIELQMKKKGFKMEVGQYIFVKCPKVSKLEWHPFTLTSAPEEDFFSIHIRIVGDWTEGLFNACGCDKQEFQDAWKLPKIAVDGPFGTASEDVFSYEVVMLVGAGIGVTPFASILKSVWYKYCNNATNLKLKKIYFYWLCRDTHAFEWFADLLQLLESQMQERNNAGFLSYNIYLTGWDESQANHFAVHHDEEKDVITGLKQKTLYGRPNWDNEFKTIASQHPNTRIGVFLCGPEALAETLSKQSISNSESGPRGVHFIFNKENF
# Chain of Streptavidin (Streptomyces avidinii) (P22629 whole entry, looked up): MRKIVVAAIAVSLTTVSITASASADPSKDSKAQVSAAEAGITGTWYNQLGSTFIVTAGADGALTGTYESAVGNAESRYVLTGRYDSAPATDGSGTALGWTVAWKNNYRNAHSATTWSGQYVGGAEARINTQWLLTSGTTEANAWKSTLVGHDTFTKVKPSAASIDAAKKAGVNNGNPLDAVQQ
# Chain of Torsin-1A (Homo sapiens) (O14656 whole entry, looked up): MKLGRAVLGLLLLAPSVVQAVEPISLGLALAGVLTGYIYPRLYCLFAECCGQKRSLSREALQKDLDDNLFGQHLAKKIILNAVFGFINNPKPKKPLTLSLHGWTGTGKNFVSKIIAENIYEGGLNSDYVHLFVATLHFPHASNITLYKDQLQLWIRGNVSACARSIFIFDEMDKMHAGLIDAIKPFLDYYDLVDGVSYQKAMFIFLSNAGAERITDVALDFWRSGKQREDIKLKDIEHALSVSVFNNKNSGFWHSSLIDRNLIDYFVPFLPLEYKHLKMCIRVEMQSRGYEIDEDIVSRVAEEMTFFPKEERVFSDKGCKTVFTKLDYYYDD
# Chain of NADPH oxidase 4 (Homo sapiens) (Q9NPH5 whole entry, looked up): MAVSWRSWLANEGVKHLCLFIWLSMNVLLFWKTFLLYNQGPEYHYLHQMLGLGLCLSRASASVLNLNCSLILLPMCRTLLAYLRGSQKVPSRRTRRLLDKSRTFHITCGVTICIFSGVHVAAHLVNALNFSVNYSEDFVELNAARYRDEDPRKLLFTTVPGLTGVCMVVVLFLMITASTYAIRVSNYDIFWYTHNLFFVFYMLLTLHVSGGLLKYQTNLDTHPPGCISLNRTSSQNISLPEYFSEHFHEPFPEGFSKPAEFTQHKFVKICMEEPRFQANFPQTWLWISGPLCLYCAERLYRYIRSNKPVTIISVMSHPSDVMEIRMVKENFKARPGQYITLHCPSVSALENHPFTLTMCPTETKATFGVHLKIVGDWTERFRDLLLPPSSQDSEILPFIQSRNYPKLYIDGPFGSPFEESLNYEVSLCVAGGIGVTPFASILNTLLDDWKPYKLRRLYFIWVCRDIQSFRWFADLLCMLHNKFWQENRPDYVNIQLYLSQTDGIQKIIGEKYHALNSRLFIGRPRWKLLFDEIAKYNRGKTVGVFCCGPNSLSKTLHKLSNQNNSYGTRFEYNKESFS
SMILES,composite z-score [1],z-score [2],z-score [3],z-score [4],z-score [5],composite z-score [6],composite z-score [7],composite z-score (Torsin-1A (Homo sapiens) [8]),composite z-score (Torsin-1A (Homo sapiens) [9]),composite z-score [10],z-score [11],composite z-score [12],z-score [13],z-score [14],z-score [15],z-score [16],z-score [17],z-score [18],z-score [19],z-score [20]
C=CC[C@@]1(C(=O)NCc2ccccc2)N=C(c2ccc(OCCCO)cc2)O[C@@H]1c1ccccc1CN=[N+]=[N-],0.521,-3.66 (inactive),-0.315 (inactive),3.13 (inactive),2.93 (inactive),0.579,0.122,-0.805,0.287,-0.629,-1.52 (inactive),0.791,24 (active),8.62 (active),2.14 (inactive),1.15 (inactive),-0.387,-1.15 (inactive),-0.499 (inactive),0.694
CCCCN1CC=CC23O[C@@H]4/C=C\CCCOC(=O)C4[C@H]2C(=O)N(C(C)CO)[C@@H]3C1=O (stereo not given in full),-0.286,0.33 (inactive),-1.35 (inactive),-0.907 (inactive),-0.679 (inactive),-0.559,-0.05,-0.534,-0.804,0.732,0.65 (inactive),-0.206,1.43 (inactive),1.06 (inactive),1.96 (inactive),0.405 (inactive),0.199,0.889 (inactive),0.124 (inactive),1.5
C/C=C/[C@H](CCn1cc([C@H](O)c2ccccc2)nn1)[Si](C)(C)c1ccc(OC)cc1,-0.582,-1 (inactive),0.303 (inactive),-0.272 (inactive),0.0712 (inactive),-0.832,-0.263,0.0596,-0.57,-0.478,-0.356 (inactive),0.0038,5.6 (inactive),0.755 (inactive),0.39 (inactive),0.13 (inactive),0.293,0.576 (inactive),-0.0887 (inactive),-2.11
COC(=O)c1c(CC[C@@H](CO)NC(=O)Nc2ncn[nH]2)oc(C(=O)Cc2ccccc2)c1C(=O)OC,-0.0403,0.31 (inactive),0.152 (inactive),-0.0106 (inactive),0.352 (inactive),1.36,0.0342,1.49,0.837,1.1,-0.862 (inactive),0.0751,0.658 (inactive),0.22 (inactive),-0.641 (inactive),0.0651 (inactive),0.0642,-1.16 (inactive),-0.331 (inactive),-0.53
COCCOC(=O)N1C(=O)[C@@]2(c3cc(C#CCC(C(=O)OC)C(=O)OC)ccc31)[C@H](c1ccccc1OCCO)N1[C@H](c3ccccc3)[C@H](c3ccccc3)OC(=O)[C@H]1[C@@H]2C(=O)Nc1nc2ccccc2s1,0.964,-2.67 (inactive),-1.9 (inactive),-0.375 (inactive),-0.705 (inactive),0.129,0.135,0.983,1.08,1.49,4.44 (inactive),0.437,11.7 (active),1.48 (inactive),0.444 (inactive),-0.734 (inactive),3.72,1.18 (inactive),1.19 (inactive),-0.494
O=C(CS)NCCCCCCNC(=O)[C@H]1C[C@H]2C(=O)N3CCC[C@H]3C(=O)N2[C@H]1c1ccc(O)cc1,-0.161,-0.514 (inactive),-0.256 (inactive),0.675 (inactive),0.465 (inactive),-0.322,-0.05,0.624,0.947,1.8,-0.827 (inactive),0.157,3.99 (inactive),0.776 (inactive),-1.85 (inactive),0.179 (inactive),-0.126,1.05 (inactive),0.241 (inactive),0.247
C=C(COC)/C(=C/C[C@H](OC(C)=O)c1ccccc1OCCO)c1cnc2ccccc2c1,0.704,-0.0339 (inactive),-0.543 (inactive),0.131 (inactive),0.128 (inactive),0.351,0.0183,0.0548,0.794,1.65,-0.0836 (inactive),-0.0779,16.9 (active),2.74 (inactive),0.661 (inactive),0.799 (inactive),-0.177,-1.79 (inactive),-0.0686 (inactive),-0.854
C=CCN1C(=O)[C@]2(COC(c3ccc(OCCCO)cc3)=N2)Cc2ccccc21,0.258,-3.34 (inactive),-1.18 (inactive),1.8 (inactive),-1.3 (inactive),-0.554,0.167,0.689,0.277,0.169,0.773 (inactive),0.228,23.7 (active),7.4 (inactive),3.23 (inactive),0.181 (inactive),1.3,-2.29 (inactive),0.0437 (inactive),-2.56

# Reference: PubChem BioAssay
